Results filed as inconclusive are left out. Values without a mark were called inactive. The source made the active and inactive calls. Calls follow the shape of the dose curve; as a rule, active = well fitted activation curve with a large enough effect; inconclusive = small, poorly fitted or top-dose-only effect; inactive = no such curve, though single readings can be large or run the other way.

Experimental findings from PubChem BioAssay (NCATS) are described below.
Potency is read from the fitted curve at half-maximal effect.

Chain of Cellular tumor antigen p53 (Homo sapiens) (P04637 whole entry, looked up): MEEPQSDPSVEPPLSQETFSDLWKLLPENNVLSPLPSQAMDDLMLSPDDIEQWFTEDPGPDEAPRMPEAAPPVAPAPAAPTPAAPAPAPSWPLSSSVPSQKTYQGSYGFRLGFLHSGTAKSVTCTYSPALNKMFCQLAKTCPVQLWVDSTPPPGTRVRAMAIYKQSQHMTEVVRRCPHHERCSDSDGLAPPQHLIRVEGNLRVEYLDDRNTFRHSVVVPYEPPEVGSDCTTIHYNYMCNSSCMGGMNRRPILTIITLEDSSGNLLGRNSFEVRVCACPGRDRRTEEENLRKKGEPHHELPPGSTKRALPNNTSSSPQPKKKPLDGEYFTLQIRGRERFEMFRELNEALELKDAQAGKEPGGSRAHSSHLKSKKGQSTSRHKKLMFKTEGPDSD

The assay addresses Cellular tumor antigen p53 (Homo sapiens) (UniProt P04637). Description: Primary qHTS for small molecule compounds that upregulate eGFP-tagged delta133p53alpha (in N-terminal) cells. (AID 2060322). Also: nearly all actives have a fitted effect of over 75% in size.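 As to activation: series mostly up to about 56 µM; 0% = DMSO vehicle and 100% = reference activator.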 The note with it: NCI-H358 eGFP-delta133p53alpha fluorescence, 24 h; activation: active compounds read high. An outline of the steps:
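NCI-H358 cells pre-induced 24 h with 10 ng/ml doxycycline to express N-terminal eGFP-delta133p53alpha, then dosed 24 h at 37C without doxycycline; fixed, Hoechst-stained, GFP intensity by laser scanning cytometry, normalized to DMSO (0%) and 57.5 uM 5-azacytidine (100%).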
In general terms: In qHTS, concentration-response curves come from the screen itself.
Consider `N#Cc1cnc2c(Cl)cc(NCc3cn(CCN4CCCCCC4)nn3)cc2c1Nc1ccc(F)c(Cl)c1`, for which the Potency is 4.26 µM (active). As to `COc1cc(C(=O)O)ccc1OC1OC(CO)C(O)C(O)C1O` (centres undefined), the activation is 10.7%.

As to `COc1cc(C(=O)OC[C@H]2O[C@@H](OC(C)(C)C(=O)O)[C@H](O)[C@@H](O)[C@@H]2O)cc(OC)c1O`, the activation was -29.5%. Turning to `CC1(C)CC2C=C(C(=O)O)C3COC(=O)C(O)(CO)C23C1` (centres undefined), the activation is -13%. On to `C[C@@H]1O[C@@H](O[C@H]2[C@H](O[C@H]3[C@H](O[C@H]4CC[C@@]5(C)C(CC[C@]6(C)C5CC=C5[C@@H]7CC(C)(C(=O)O)C[C@@H](O)[C@]7(C)CC[C@]56C)[C@@]4(C)CO)O[C@H](C(=O)O)[C@@H](O)[C@@H]3O)O[C@H](CO)[C@H](O)[C@@H]2O)[C@H](O)[C@H](O)[C@H]1O` (some centres undefined), for which the activation was -0.893%. Take `C=C1C(=O)OC[C@@H]1C/C=C(\C)CC1CC(C)C(=O)O1` (some centres undefined): the Potency was 23.9 µM (active). On to `OC[C@H]1O[C@@H](OC/C=C/c2ccc(O)cc2)[C@H](O)[C@@H](O)[C@@H]1O`, for which the activation is 12.5%.

Turning to `C=C1CC[C@@H]2[C@](C)(CO)[C@H](O)CC[C@@]2(C)[C@@H]1CC(O)C1=CCOC1=O` (some centres undefined), the activation is -5.34%. For `CC(C)(O)C1OC1C1=CC(=O)C2(C)OC2C1O` (centres undefined), the activation was 1.79%. For `C[C@@H]1O[C@@H](O[C@H]2[C@H](O[C@H]3CC[C@@]4(C)C(CC[C@]5(C)C4CC=C4[C@@H]6CC(C)(C)CC[C@]6(C(=O)O[C@@H]6OC[C@H](O)[C@H](O)[C@H]6O[C@@H]6O[C@@H](C)[C@H](O[C@@H]7O[C@H](CO)[C@@H](O)[C@H](O)[C@H]7O)[C@H](O)[C@H]6O)[C@H](O)C[C@]45C)C3(C)C)O[C@H](CO)[C@@H](O[C@@H]3OC[C@@H](O)[C@H](O)[C@H]3O)[C@@H]2O)[C@H](O)[C@H](O)[C@H]1O` (some centres undefined), the activation was -2.29%. On to `C=C1CCC2C(C)(COC3OC(COC(=O)CC(=O)O)C(O)C(O)C3O)CCCC2(C)C1CCC1=CCOC1=O` (centres undefined), for which the activation was 8.4%. For the compound `C=C1CC2OC(=O)C(=C)C2C(O)/C=C(\C)CCC1O` (centres undefined), the Potency was 26.9 µM (active). As for `O=C(/C=C/c1ccc(O)c(O)c1)OC[C@H]1O[C@@H](OC2CCCCC2O)[C@H](O)[C@@H](O)[C@@H]1O` (some centres undefined), the activation was -3.05%. With `CC/C=C\C(O)C(O)C1=C(C)C(=O)C2(O1)C(=O)NC(OC)(C(=O)c1ccccc1)C2O` (centres undefined), the activation is 0.763%. In the case of `COc1cc(/C=C/C(=O)OC(C)(C)C(OC2OC(CO)C(O)C(O)C2O)C(=O)OCc2ccc(OC3OC(CO)C(O)C(O)C3O)cc2)ccc1O` (centres undefined), the activation is 13.7%.

As for `COc1cc(/C=C/C(=O)O[C@H]2[C@H](O)[C@@H](CO)O[C@@]2(CO)O[C@H]2O[C@H](CO)[C@@H](O)[C@H](O)[C@H]2O)ccc1O`, the activation was 16%.

As for `COc1cc(/C=N\NC(=O)c2ccc3c(c2)OCO3)ccc1OCc1ccccc1`, the activation was 2.39%.

`O=C(/C=C/c1ccc(O)c(O)c1)O[C@H]1[C@@H]2C=CO[C@@H](O[C@@H]3O[C@H](CO)[C@@H](O)[C@H](O)[C@H]3O)[C@@H]2[C@@]2(CO)O[C@@H]12`: the activation is 22.3%. Still for that read-out and setting: to `C[C@@H]1O[C@@H](O[C@H]2[C@H](O)[C@@H](O)[C@H](OC(=O)[C@]34CCC(C)(C)C[C@H]3C3=CCC5[C@@]6(C)CC[C@H](O[C@@H]7O[C@H](C(=O)O)[C@@H](O)[C@H](O)[C@H]7O)C(C)(C)C6CC[C@@]5(C)[C@]3(C)CC4)O[C@@H]2CO)[C@H](O)[C@H](O)[C@H]1O` (some centres undefined) belongs -9.16%; to `O=C(/C=C/N1C[C@@H]2C[C@@H]1CN2c1ccccn1)c1ccccc1O`, -4.33%; to `COc1cc(/C=C/C(=O)O[C@H]2[C@H](O)[C@@H](CO)O[C@@]2(CO)O[C@H]2O[C@H](CO)[C@@H](O)[C@H](O)[C@H]2O)cc(OC)c1O`, -32.8%.

With `CC(=O)N1CCc2ccc(O)c(OC3OC(COC4OCC(O)(CO)C4O)C(O)C(O)C3O)c2C1Cc1ccc(O)cc1` (centres undefined), the activation was -0.763%. On the same count and under the same terms, to `COc1c2cc(c(O[C@@H]3O[C@H](CO)[C@@H](O)[C@H](O)[C@H]3O)c1OC)CCCCC(O)CCc1ccc(O)c-2c1` (some centres undefined) belongs 8.93%; to `Nc1nc2c(cnn2CCCc2ccc(O)cc2)c2nc(-c3ccco3)nn12`, -11%.
